ChEMBL document CHEMBL3433997, “St. Jude Leishmania screening dataset” (2016)

How the values were obtained:
Format in all cases: functional
[1] = target: Solute carrier family 2, facilitated glucose transporter member 1 (Homo sapiens) (UniProt P11166); test: ST_JUDE_LEISH: Cytotoxicity at 2uM final concentration against transgenic Leishmania Mexicana promastigotes LmGLUT1 that are glucose transport deficient and complemented with the human glucose transporter GLUT1. Activity is measured by DNA content using SYBR green in vitro
Solute carrier family 2, facilitated glucose transporter member 1 (Homo sapiens), sequence (P11166 whole entry): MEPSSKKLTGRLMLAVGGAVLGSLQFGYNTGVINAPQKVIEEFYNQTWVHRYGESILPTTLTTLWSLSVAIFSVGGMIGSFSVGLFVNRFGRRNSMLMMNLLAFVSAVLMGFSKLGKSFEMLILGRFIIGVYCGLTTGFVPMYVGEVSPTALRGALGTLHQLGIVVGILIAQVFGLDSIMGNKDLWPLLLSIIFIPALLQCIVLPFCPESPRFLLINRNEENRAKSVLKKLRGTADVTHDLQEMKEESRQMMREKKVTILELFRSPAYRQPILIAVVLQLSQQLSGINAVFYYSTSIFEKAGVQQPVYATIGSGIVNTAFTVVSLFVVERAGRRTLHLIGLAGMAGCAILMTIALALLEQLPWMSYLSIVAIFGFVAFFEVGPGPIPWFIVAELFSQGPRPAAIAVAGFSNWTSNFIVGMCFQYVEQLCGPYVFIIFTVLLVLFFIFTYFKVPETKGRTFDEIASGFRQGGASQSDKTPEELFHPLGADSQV

[2] = target: Hexose transporter 1 (Plasmodium falciparum) (UniProt O97467); test: ST_JUDE_LEISH: Cytotoxicity at 2uM final concentration against transgenic Leishmania Mexicana promastigotes LmPfHT that are glucose transport deficient and complemented with the Plasmodium falciparum hexose transporter. Activity is measured by DNA content using SYBR green in vitro
[3] = target: Glucose transporter (Leishmania mexicana) (UniProt O61059); test: ST_JUDE_LEISH: Cytotoxicity at 2uM final concentration against transgenic Leishmania Mexicana promastigotes LmGT2 that are glucose transport deficient and complemented with the L. Mexicana glucose transporter 2. Activity is measured by DNA content using SYBR green in vitro

SMILES	inhibition [1] [%]	inhibition [2] [%]	inhibition [3] [%]
COc1ccc(Nc2nccc(N3CCC(NC(=O)Nc4cc(C)ccc4C)C3)n2)cc1 (stereo unspecified)	10.3	7.52	9.76
CN1CCC(OC(=O)c2cc3cc(-c4ccccc4)ccc3n2S(=O)(=O)c2ccccc2)CC1	1.64	0.71	3.61
O=c1cc(NCCCNCc2cccc(I)c2)[nH]c2ccccc12	0.98	0.27	-0.58
CCN(CC)CCCC(C)Nc1c(-c2ccc(OC)cc2)cnc2ccccc12 (stereo unspecified)	2.85	3.79	0.36
Cc1cccc2nc(-c3ccc(-c4cccc(CN5CCC(CO)CC5)c4)s3)[nH]c12	1.48	0.4	1.75
Cc1nc(C)c(-c2ccc(Oc3ccc(OC(F)(F)F)cc3)cc2)c(OC(=O)c2ccc(CN(C)C)cc2)c1Cl	10.9	8.12	8.96
COc1ccc(O)c(C(=O)c2cnc3c(c2)c(-c2ccc(F)cc2)c(C#N)c(=O)n3C)c1	8.74	6.89	4.94
Fc1ccc2[nH]c(-c3ccc(-c4cccc(CN5CCN(c6ccncc6)CC5)c4)cc3)nc2c1	2.37	1.42	4.07
CC(C)CCCC(C)(C)NC[C@@H](O)[C@H](Cc1ccccc1)NC(=O)c1cccc(CCC2CC2)c1	3.16	4.54	4.06
Cc1ccc(-c2cc3nc4c(c(NCCCn5ccnc5)n3n2)CCC4)cc1	2.77	1.6	0.92
CS(=O)(=O)N1CC2(CCN(CCC(NC(=S)Nc3ccccc3)c3ccc(Cl)c(Cl)c3)CC2)c2ccccc21 (stereo unspecified)	3.72	1.67	-0.39
CC1(C)N=C(N)N=C(N)N1OCc1cccc2c1ccc1ccccc12	0.96	2.76	0.32
CCc1ccc(NC(=O)c2cccc(CN3CCCN(Cc4ccc(OC)cc4)CC3)c2)cc1	1.52	0.1	0.16
Cc1cnc(C(=O)Nc2ccc(-c3cccc(-c4nc5ccccc5[nH]4)c3)cc2)cn1	2.19	1.94	-0.57
Nc1ncc(OC2CCCCC2)c(N)n1	-1.08	0.87	-1.09
Cc1ccc(Nc2nccc(Nc3ccc4c(C)n[nH]c4c3)n2)cc1F	3.22	4.19	1.7
O=C(CCc1c[nH]cn1)Nc1cccc(-c2ccc(-c3nc4ccccc4[nH]3)cc2)c1	6.89	4.68	6.77
COc1ccc(C2=[N+]([O-])c3ccccc3C2=O)cc1	0.97	0.24	-0.74
CS(=O)(=O)c1ccc2nc(NC(=O)c3csnn3)sc2c1	3.22	3.89	4.47
COc1ccc2nc(-c3ccccc3)cc(N/N=C/c3ccc([N+](=O)[O-])cc3)c2c1	6.36	6.3	2.43
CC(=O)Nc1ccc(C2NC(=O)NC(c3ccccc3)=C2c2nc3ccccc3s2)cc1 (stereo unspecified)	3.15	0.83	2.69
CC1CCCCN1CCCNc1nc(NCc2ccccc2)c2ccccc2n1 (stereo unspecified)	23.1	31.8	10.2
CS(=O)(=O)NCCCNCc1cccc(-c2ccc(-c3nc4ccccc4[nH]3)s2)c1	12.1	11.8	11
COc1ccc(CNC(=O)Nc2cc3cc(-c4ccc(CN(C)C)cc4)ccc3n3c(C)nnc23)cc1	4.84	2.93	3.32

SMILES	inhibition [1] [%]	inhibition [2] [%]	inhibition [3] [%]
COc1ccc(CCNC(=O)c2ccccc2O)cc1-c1ccc(C(C)(C)C)cc1	4.03	2.33	3.39
Cc1cc(N(C)C)nc(Nc2ccc(NC(=O)c3ccccc3C)cc2)n1	11.4	17.1	5.05
CS(=O)(=O)CCNCc1nc(-c2ccc3ncnc(Nc4ccc(OCc5cccc(F)c5)c(Cl)c4)c3c2)cs1	3.7	2.03	-1.62
Cc1ccccc1C1CCN(C2CCC(NC(=O)/C=C/c3cccc(C(F)(F)F)c3)CC2)CC1 (stereo unspecified)	1.86	0.37	2.39
CC(C)C[C@@H](NC(=O)OC(C)(C)C)C(=O)Nc1ccc(Cc2ccc(NC(=O)[C@@H](CC(C)C)NC(=O)OC(C)(C)C)cc2)cc1	3.6	3.72	0.63
Cc1ccc(F)cc1S(=O)(=O)N1CCCCC(c2ccc(C(F)(F)F)cc2)=N1	7.48	5.61	8.34
CC1CC(NCCCNc2cc(=O)c3ccccc3[nH]2)c2cc(Cl)c(Cl)c(Cl)c21 (stereo unspecified)	-1.12	-1.47	-2.15
O=C(Nc1cc(F)cc(F)c1)NC1CCN(CCCCCNC(=O)C2CC2c2ccc(Cl)c(Cl)c2)CC1 (stereo unspecified)	0.3	-0.08	-2.77
COc1ccc(C=NN=c2cc(C)[nH]c3ccccc23)cc1OC	7.8	9.53	2.8
CC(=O)N1N=C(c2ccccc2)Sc2c1nc(-c1ccc(Cl)cc1)n2C(C)=O	1.37	1.41	3.09
O=C(Nc1cc(C(F)(F)F)cc(C(F)(F)F)c1)c1cc(C(F)(F)F)cc(C(F)(F)F)c1	0.3	-0.43	1.06
Cc1cc(N[C@@H](Cc2ccccc2)C(=O)NCCOc2ccccc2)nc(NCCc2ccccn2)n1	6.81	6.41	3.94
Cc1c(C(=O)N2CCCC(C(F)(F)F)C2)sc2cccc(F)c12 (stereo unspecified)	8.1	6.02	5.83
COc1ccc(C=C2SC(=N)N(c3ccccc3OC)C2=O)cc1	6.44	5.54	6.86
COc1cc2nc(C)nc(Nc3ccc(Cc4ccccc4)cc3)c2cc1OC	4.72	5.93	3.99
Cc1cc2ncn(-c3nccc(NCc4cccnc4)n3)c2cc1C	4.32	4.68	2.17
OC(COCc1ccc(-c2ccccc2)cc1)CN1CCCCC1 (stereo unspecified)	2.72	1.99	3.58
N=C(N)NN=Cc1cc2ccccc2c2ccccc12	8.49	9.7	4.16
N=C(N)NN=CC(=O)Nc1ccc(Cl)cc1	7.68	11.3	8.24
CC(C)[C@H](NC(=O)c1ccc(O)c(-c2ccc(Cl)c(Cl)c2)c1)C(=O)NCCN1CCOCC1	2.3	4.31	4.06
NS(=O)(=O)c1cccc(-c2ccc3nccc(-c4cccc(S(N)(=O)=O)c4)c3c2)c1	2.86	0.59	-1.04
CCn1c(-c2nonc2N)nc2c(-c3cccc(NC(=O)Nc4ccc(Cl)cc4)c3)ncc(OCCCN)c21	1.03	0.62	1.46
CCCNCc1ccc(-c2ccc(CN(Cc3cnc(C)cn3)C(=O)/C=C/c3ccccc3C)cc2)nc1	2.17	0.74	0.97
N#Cc1cccc(CN(Cc2ccc(Cl)c(Cl)c2)S(=O)(=O)c2cccc([N+](=O)[O-])c2)c1	2.24	-0.37	4.05

SMILES	inhibition [1] [%]	inhibition [2] [%]	inhibition [3] [%]
Cc1ccc(Cc2c[nH]c(NCCSCc3ccc(CN(C)C)s3)nc2=O)cn1	1.24	1.14	2.78
COc1ccc2nccc([C@@H](O)CN3CCC(NC(=O)/C=C/c4cc([N+](=O)[O-])ccc4OC)CC3)c2c1	1.12	0.92	0.53
CN1CCN(Cc2cccc(Nc3nccc(Nc4ccc(Oc5ccccc5)cc4)n3)c2)CC1	1.89	7.05	5.8
COc1cccc(C2CCN(CCN3CCC(NC(=O)c4ccc(-c5ccc(C#N)cc5)cc4)CC3)CC2)c1	-1.18	0.31	0.19
CN1CCN(CCc2ccc3nc(-c4csc(Cc5cc(Cl)ccc5OCc5ccccc5)n4)[nH]c3c2)CC1	0.84	2.08	-1.4
O=C(CCc1cccnc1)Nc1ccc(-c2cccc(-c3nc4cc(F)ccc4[nH]3)c2)cc1	10.7	9.99	8.65
FC(F)(F)c1ccc(CNC2CCN(CC3CCCCC3)CC2)cc1	7.89	7.71	8.5
CC(=O)N1N=C(c2ccc(F)cc2)Sc2c1nc(-c1ccccc1)n2C(C)=O	8.6	7.94	8.7
CC=CC(=O)N1CCN(c2nccc(-c3ccc(C(C)(C)C)cc3)n2)CC1	8.6	9.97	7.85
Cc1cccc2c3c([nH]c12)C1(CCN(Cc2ccccc2)CC1)NC(C(=O)NCc1ccccc1)C3 (stereo unspecified)	0.05	-0.76	0.87
O=C(Nc1ccc(N2CCN(Cc3cccc(F)c3)CC2)cc1)c1cccs1	3.08	2.27	4.59
N#Cc1cccc(NC(=O)NC2CCN(CCCCCNC(=O)C3CC3c3ccc(Cl)c(Cl)c3)CC2)c1 (stereo unspecified)	0.56	0.42	1.85
COc1ccc2ncc(F)c([C@@H](O)CN3CCC(NCc4cc5c(cn4)OCCO5)CC3)c2c1	2.51	2.79	3.93
COc1ccc(Cl)cc1S(=O)(=O)Nc1cccc(CCN2CCC(N3CCCCC3)CC2)c1	2.48	4.55	0.15
COc1ccc2ncc(F)c(CCN3C4CCC3CC(NCc3cc5c(cn3)OCS5)C4)c2n1 (stereo unspecified)	32.5	41.5	64.1
CCCN(CCC)CCCN(CCCN(CCC)CCC)c1cc(C)nc(Nc2ccc(Cl)cc2)n1	3.33	1.71	2.52
O=S(=O)(Nc1cccc(CCN2CCC(N3CCCCC3)CC2)c1)c1ccc(Cl)cc1	1.09	1.72	0.8
COc1ccc(C=NN=c2cc(C)[nH]c3c(C)cccc23)c2ccccc12	1.53	1.31	5.67
O=C(NCCCN1CCCC1=O)c1cnc(N2CCC(Oc3ccccc3)CC2)c(Cl)c1	0.56	3.58	0.19
COc1ccc(S(=O)(=O)N2CCC(NS(=O)(=O)c3ccc(F)cc3)CC2)cc1	3.51	2.07	3.69
CCCNCc1ccc(-c2ccc(CN(CCOC)C(=O)c3ccccc3)cc2)nc1	1.21	0.61	1.11
Cc1ccccc1CNC(=O)Nc1cccc(-c2csc(NC(=N)N)n2)c1	0.55	0.56	4.51
O=C(Nc1ccccc1)N(Cc1ccc(-c2ccc(CNCc3ccc4c(c3)OCO4)cc2)cc1)C1CCN(Cc2ccccc2)CC1	0.62	-0.02	-6.42
CC(C)C[C@H](NC(=O)c1cc2ccccc2s1)C(=O)N[C@H]1CCN(Cc2ccc(OCCCN(C)C)c(Cl)c2)C1	3.21	2.95	1.32
